Assay [1] concerns the target Tyrosine-protein kinase Fyn (Homo sapiens) (UniProt P06241). Conditions: at 1 µM.
The target in assay [2] is Tyrosine-protein kinase HCK (Homo sapiens) (UniProt P08631). The settings on record: at 0.1 µM.
Assay [3] shares this target. The settings on record: at 1 µM.
In assay [4] the target is Insulin-like growth factor 1 receptor (Homo sapiens) (UniProt P08069). The settings on record: at 0.1 µM.
Assay [5] shares this target. Conditions: at 1 µM.
Assay [6] addresses Insulin receptor (Homo sapiens) (UniProt P06213). The settings on record: at 0.1 µM.
The target is the same in assay [7]. Conditions: at 1 µM.
The target of assay [8] is Insulin receptor-related protein (Homo sapiens) (UniProt P14616). Conditions: at 0.1 µM.
For assay [9] the target is unchanged. The settings on record: at 1 µM.
For assay [10], the target named is T1, Tyrosine-protein kinase ITK/TSK (Homo sapiens) (UniProt Q08881).
T1 sequence (whole entry): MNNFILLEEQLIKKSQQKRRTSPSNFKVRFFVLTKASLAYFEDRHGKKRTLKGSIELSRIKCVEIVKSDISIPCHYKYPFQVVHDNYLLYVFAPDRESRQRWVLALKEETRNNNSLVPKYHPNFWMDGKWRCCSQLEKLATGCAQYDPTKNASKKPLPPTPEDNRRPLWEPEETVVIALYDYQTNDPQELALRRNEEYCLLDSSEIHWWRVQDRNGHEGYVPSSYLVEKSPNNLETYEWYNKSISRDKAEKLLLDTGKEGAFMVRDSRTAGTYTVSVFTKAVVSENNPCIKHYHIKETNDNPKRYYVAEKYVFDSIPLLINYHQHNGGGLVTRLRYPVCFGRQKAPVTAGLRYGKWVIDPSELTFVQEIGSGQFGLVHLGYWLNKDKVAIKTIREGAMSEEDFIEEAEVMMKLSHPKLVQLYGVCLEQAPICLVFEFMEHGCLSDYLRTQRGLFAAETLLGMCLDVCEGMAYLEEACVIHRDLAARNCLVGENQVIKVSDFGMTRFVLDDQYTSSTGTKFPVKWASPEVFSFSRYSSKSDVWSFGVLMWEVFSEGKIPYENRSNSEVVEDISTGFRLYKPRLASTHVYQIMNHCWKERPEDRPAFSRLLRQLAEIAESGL
The settings on record: at 0.1 µM.

Assay [11] concerns the target T1, Tyrosine-protein kinase ITK/TSK (Homo sapiens). The settings on record: at 1 µM.
Assay [12] has as its target Tyrosine-protein kinase JAK1 (Homo sapiens) (UniProt P23458). The settings on record: at 0.1 µM.
Assay [13] shares this target. The settings on record: at 1 µM.
The target in assay [14] is Tyrosine-protein kinase JAK2 (Homo sapiens) (UniProt O60674). The settings on record: at 0.1 µM.
Assay [15] shares this target. The settings on record: at 1 µM.
In assay [16] the target is T2, Tyrosine-protein kinase JAK3 (Homo sapiens) (UniProt P52333).
T2 sequence (whole entry): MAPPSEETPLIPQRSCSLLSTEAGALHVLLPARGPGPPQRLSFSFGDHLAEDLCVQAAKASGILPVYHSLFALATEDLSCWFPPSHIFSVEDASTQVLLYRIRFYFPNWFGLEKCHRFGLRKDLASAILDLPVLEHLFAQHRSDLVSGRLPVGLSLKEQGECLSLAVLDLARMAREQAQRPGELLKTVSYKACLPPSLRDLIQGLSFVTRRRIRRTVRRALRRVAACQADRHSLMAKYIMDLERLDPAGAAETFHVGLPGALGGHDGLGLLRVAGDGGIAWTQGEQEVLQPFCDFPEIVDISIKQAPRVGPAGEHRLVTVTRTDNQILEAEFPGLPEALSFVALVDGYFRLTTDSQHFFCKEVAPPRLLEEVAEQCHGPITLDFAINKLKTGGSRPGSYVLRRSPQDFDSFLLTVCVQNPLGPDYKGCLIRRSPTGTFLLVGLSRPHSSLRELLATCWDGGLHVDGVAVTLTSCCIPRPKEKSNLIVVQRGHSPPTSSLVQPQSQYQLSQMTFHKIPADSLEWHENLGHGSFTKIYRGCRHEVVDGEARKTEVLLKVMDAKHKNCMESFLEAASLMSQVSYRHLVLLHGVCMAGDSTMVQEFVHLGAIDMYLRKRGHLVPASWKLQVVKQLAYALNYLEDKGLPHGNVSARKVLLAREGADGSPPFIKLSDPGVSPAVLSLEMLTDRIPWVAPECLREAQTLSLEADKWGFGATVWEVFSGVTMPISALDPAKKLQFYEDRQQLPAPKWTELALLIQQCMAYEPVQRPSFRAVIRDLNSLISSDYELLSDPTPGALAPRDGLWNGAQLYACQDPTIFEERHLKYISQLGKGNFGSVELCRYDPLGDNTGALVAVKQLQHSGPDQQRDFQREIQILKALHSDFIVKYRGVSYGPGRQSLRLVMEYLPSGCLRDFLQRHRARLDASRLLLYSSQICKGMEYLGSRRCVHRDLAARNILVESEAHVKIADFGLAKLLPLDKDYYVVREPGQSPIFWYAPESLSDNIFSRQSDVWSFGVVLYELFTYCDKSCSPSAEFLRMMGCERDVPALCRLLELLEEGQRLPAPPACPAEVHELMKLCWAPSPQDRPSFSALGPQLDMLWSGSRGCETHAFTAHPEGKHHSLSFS
Conditions: at 0.1 µM.

Assay [17] deals with T2, Tyrosine-protein kinase JAK3 (Homo sapiens). Conditions: at 1 µM.
Assay [18] deals with Vascular endothelial growth factor receptor 2 (Homo sapiens) (UniProt P35968). Conditions: at 0.1 µM.
For assay [19] the target is unchanged. The settings on record: at 1 µM.
Assay [20] deals with Mast/stem cell growth factor receptor Kit (Homo sapiens) (UniProt P10721). The settings on record: at 0.1 µM.

One may read the inhibition as the drop in the measured response relative to a control, in per cent.

Chain of Insulin-like growth factor 1 receptor (Homo sapiens) (P08069 31-736 limits assumed): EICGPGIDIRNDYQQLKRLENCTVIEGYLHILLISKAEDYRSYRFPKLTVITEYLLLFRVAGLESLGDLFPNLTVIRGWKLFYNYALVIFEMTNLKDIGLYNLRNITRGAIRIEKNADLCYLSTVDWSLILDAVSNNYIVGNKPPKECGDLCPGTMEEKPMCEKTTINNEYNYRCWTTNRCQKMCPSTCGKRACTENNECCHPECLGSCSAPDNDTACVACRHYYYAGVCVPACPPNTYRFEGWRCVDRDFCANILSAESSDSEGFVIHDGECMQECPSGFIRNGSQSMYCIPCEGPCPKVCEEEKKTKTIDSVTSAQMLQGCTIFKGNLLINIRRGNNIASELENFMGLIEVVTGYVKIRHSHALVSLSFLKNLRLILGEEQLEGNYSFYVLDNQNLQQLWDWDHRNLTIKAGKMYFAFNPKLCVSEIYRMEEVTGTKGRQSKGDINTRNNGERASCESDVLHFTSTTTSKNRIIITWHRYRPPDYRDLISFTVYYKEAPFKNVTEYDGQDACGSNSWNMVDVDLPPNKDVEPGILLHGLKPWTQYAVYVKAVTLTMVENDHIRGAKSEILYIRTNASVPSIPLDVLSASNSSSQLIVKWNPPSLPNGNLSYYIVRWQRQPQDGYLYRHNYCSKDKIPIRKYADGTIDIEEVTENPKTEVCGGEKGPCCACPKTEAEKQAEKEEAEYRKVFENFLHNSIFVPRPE
Chain of Insulin-like growth factor 1 receptor (Homo sapiens) (P08069 741-1367 limits assumed): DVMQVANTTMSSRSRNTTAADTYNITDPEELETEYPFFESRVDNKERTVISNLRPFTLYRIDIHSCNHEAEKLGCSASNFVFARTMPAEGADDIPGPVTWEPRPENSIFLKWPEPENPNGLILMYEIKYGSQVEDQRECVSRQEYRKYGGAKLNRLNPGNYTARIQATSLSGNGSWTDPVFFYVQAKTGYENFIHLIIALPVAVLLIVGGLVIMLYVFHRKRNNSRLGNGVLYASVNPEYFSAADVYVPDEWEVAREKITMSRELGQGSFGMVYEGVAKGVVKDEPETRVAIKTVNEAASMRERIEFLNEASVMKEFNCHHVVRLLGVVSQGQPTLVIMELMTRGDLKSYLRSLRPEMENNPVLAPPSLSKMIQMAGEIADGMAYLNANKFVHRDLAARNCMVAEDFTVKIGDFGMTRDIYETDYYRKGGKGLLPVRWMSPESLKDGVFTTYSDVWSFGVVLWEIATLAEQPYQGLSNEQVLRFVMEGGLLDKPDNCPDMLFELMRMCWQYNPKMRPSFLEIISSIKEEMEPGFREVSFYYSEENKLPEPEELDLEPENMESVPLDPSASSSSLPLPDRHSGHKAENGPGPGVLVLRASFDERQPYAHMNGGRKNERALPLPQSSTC
Chain of Tyrosine-protein kinase JAK1 (Homo sapiens) (P23458 whole entry): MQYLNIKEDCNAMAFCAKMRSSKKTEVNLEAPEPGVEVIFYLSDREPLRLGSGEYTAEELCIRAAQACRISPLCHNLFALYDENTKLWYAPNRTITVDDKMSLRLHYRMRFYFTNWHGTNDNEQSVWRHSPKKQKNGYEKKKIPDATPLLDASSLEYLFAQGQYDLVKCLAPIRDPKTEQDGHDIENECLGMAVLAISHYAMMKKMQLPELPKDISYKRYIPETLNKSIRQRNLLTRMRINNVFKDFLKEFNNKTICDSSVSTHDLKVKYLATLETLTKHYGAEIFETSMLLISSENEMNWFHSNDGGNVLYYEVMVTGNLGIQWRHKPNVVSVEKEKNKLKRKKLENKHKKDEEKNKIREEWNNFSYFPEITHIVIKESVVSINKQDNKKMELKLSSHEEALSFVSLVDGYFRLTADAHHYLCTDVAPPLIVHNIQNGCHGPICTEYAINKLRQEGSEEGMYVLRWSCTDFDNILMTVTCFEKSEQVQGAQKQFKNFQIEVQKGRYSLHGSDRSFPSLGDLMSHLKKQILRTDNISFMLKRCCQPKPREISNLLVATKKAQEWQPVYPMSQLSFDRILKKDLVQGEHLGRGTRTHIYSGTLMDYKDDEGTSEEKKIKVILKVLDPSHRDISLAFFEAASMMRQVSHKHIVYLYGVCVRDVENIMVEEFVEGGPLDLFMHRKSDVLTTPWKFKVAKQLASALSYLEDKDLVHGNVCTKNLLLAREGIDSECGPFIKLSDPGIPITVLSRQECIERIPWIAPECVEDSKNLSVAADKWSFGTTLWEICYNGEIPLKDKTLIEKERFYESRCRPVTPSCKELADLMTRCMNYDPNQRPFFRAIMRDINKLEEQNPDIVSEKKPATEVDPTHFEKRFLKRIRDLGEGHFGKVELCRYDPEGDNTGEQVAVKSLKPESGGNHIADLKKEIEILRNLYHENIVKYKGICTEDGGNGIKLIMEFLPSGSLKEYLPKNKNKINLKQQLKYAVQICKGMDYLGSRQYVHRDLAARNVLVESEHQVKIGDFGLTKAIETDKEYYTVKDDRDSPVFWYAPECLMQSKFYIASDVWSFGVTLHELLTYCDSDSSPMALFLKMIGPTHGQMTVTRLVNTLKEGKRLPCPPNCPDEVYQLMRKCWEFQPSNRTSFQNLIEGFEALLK
Chain of Insulin receptor (Homo sapiens) (P06213 28-758 limits assumed): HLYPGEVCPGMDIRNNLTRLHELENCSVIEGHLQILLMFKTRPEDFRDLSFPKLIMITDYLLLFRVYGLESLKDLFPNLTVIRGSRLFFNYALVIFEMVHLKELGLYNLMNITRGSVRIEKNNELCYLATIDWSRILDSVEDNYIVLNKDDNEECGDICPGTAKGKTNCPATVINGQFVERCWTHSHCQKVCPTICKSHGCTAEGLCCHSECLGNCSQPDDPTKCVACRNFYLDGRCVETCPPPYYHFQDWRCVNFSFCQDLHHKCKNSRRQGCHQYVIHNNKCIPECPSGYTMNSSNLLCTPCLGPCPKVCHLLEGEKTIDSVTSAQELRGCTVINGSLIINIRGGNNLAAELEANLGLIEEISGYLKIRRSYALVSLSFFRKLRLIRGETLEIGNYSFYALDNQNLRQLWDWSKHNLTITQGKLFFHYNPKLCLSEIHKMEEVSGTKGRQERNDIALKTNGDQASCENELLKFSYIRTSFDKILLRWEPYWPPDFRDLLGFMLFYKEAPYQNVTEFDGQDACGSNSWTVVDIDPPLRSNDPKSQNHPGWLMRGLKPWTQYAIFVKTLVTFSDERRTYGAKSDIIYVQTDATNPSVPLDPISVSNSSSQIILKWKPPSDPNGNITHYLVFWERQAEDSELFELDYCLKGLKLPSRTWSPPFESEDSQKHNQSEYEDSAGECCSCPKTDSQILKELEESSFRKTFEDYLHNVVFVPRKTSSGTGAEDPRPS
Chain of Insulin receptor (Homo sapiens) (P06213 763-1382 limits assumed): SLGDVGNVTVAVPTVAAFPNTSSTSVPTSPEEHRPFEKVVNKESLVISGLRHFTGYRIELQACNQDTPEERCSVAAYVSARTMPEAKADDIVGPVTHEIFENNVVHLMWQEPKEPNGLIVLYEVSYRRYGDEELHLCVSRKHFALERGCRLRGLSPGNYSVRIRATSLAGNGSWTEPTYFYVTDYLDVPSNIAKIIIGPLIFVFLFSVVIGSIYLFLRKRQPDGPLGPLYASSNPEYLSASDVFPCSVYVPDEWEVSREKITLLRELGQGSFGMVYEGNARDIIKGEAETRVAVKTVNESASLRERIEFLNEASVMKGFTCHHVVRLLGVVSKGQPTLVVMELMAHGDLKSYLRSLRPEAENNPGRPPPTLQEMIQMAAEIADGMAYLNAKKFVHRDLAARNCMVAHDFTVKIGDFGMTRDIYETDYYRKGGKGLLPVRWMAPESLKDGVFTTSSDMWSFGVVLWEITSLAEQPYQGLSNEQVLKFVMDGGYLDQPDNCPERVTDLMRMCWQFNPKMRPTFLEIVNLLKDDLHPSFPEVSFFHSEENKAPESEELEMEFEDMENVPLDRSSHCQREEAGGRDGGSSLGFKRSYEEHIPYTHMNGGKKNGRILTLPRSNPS
Chain of Tyrosine-protein kinase Fyn (Homo sapiens) (P06241 2-537 limits assumed): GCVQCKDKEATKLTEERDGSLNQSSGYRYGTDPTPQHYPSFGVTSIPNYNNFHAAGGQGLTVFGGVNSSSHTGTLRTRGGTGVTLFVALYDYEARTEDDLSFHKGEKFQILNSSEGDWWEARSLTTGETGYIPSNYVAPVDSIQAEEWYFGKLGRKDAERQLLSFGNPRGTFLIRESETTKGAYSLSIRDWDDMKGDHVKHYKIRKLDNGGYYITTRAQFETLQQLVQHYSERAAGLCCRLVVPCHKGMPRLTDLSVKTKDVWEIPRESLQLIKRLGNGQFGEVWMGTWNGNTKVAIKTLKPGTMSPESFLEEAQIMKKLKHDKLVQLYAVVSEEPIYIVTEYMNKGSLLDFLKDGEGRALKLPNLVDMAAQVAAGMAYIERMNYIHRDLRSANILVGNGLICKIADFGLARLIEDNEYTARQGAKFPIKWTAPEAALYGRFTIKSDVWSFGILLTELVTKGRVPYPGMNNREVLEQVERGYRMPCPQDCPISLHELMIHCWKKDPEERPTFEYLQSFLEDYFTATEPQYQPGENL
Chain of Tyrosine-protein kinase HCK (Homo sapiens) (P08631 2-526 limits assumed): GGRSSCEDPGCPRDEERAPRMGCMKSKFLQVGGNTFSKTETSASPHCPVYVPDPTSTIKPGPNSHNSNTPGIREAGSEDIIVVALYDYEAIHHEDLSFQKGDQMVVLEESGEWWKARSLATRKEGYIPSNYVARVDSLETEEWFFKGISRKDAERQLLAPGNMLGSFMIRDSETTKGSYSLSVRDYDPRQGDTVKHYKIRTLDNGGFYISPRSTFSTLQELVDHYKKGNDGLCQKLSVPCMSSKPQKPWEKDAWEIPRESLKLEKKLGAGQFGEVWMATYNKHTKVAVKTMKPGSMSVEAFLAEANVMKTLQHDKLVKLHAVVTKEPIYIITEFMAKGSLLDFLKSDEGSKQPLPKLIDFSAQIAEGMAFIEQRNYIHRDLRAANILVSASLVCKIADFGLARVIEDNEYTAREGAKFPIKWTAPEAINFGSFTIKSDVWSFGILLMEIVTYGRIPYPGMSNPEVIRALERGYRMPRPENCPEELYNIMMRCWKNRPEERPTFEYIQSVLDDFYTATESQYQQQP

As for `Fc1ccc(-c2nn3ncccc3c2-c2ccnc(Nc3ccc4c(c3)OCCO4)n2)cc1`, the inhibition came out at 88% in assay [1]; 26.3% in assay [2]; 71.5% in [3]; 8.14% in assay [4]; 3.49% in [5]; 7.04% in [6]. In addition, the inhibition in [7] is 18.3%; in assay [8], 2.61%; in assay [9], 1.61%; in assay [10], 1.51%; in assay [11], 0.31%; in assay [12], 3.02%. Besides, the inhibition was 2.04% in assay [13]; 0.34% in [14]; 1.88% in assay [15]; -0.15% in [16]; -1.41% in assay [17]; 30.6% in assay [18]. Besides, the inhibition in [19] worked out at 75.5%; in [20], 60.7%.

Consider `c1ccc(-c2nc3n(c2-c2ccc4c(c2)OCO4)CCC3)nc1`, for which the inhibition in assay [1] was found to be 2.79%; in assay [2], 2.86%; in assay [3] it was 0.81%; in [4], 9.41%; in assay [5] it was 8.89%; in assay [6], 4.57%. Besides, the inhibition in assay [7] was 3.26%; in [8], 0.08%; in assay [9], 1.11%; in assay [10], 0.42%; in [11], 0.24%; in assay [12] it was -2.35%. Besides, the inhibition was 4.78% in assay [13]; 1.27% in [14]; -1.02% in assay [15]; -0.19% in assay [16]; -0.04% in assay [17]; 3.58% in assay [18]. Also, the inhibition in assay [19] worked out at 11.7%; in [20] it was 1.86%.

For `CCn1c(-c2nonc2N)nc2c(C#CC(C)(C)O)ncc(OC3CCNCC3)c21`, the inhibition in assay [1] was 5.91%; in assay [2], 3.4%; in assay [3], 7.03%; in assay [4], 1.97%; in assay [5], 2.36%; in assay [6] it was 1.46%. For the same compound, the inhibition is 3.32% in assay [7]; 1.16% in assay [8]; 2.07% in assay [9]; 1.99% in assay [10]; 2.09% in assay [11]; 3.54% in assay [12]. In addition, the inhibition is 3.51% in assay [13]; 1.5% in [14]; 2.39% in assay [15]; -2.24% in assay [16]; -1.24% in assay [17]; 27.1% in [18]. The inhibition is 76.1% in assay [19] and 2.24% in assay [20].

As for `Nc1ncc(-c2cccc(S(N)(=O)=O)c2)c2scc(-c3ccc(F)c(Cl)c3)c12`, the inhibition in assay [1] was 32.6%; in assay [2] it was 28.2%; in assay [3] it was 76.1%; in assay [4], 0.87%; in assay [5], 1.23%; in assay [6] it was -0.93%. Also, the inhibition in [7] came to 1.76%; in assay [8], 2.94%; in assay [9] it was 4.45%; in assay [10], 0.53%; in [11], 3.69%; in [12] it was 2.73%. Further, the inhibition is 6.91% in assay [13]; 0.29% in assay [14]; 1.31% in [15]; -2.63% in assay [16]; -0.64% in assay [17]; 6.89% in assay [18]. Moreover, the inhibition in assay [19] was 34.2%; in assay [20], 38%.

Regarding `COc1ccc(-c2cc(-c3c[nH]nc3-c3ccccn3)ccn2)cc1`, the inhibition came out at 3.5% in assay [1]; 4.81% in assay [2]; 10.3% in assay [3]; 3.75% in assay [4]; 3.01% in assay [5]; 4.5% in assay [6]. Further, the inhibition in assay [7] was determined as 3.43%; in [8], 3.63%; in assay [9], 3.15%; in assay [10] it was 1.28%; in assay [11], 2.05%; in assay [12], 4.74%. The inhibition was 7.4% in assay [13]; 1.59% in [14]; 4.19% in assay [15]; -1.18% in assay [16]; -0.62% in assay [17]; 12.7% in [18]. In addition, the inhibition in assay [19] is 48%; in [20], 5.05%.

For the compound `Cc1cccc2c1NC(=O)/C2=N\Nc1ccc(S(N)(=O)=O)cc1`, the inhibition came out at 1.92% in [1]; 4.11% in assay [2]; 6.57% in assay [3]; 1.39% in assay [4]; 2.37% in [5]; 2.44% in assay [6]. The inhibition is 2.27% in assay [7]; 6.42% in assay [8]; 0.05% in [9]; 1.75% in assay [10]; 2.45% in assay [11]; 3.68% in assay [12]. Further, the inhibition in [13] stood at 0.61%; in assay [14], 2.04%; in assay [15], 4%; in assay [16], 0%; in assay [17], 4.14%; in [18], 1.56%. For the same compound, the inhibition in assay [19] is 1.84%; in assay [20] it was 8.83%.

Values taken from ChEMBL document CHEMBL1961873, “Compounds: GSK PKIS; Assays: Nanosyn kinase panel” (2012).
